Laboratory results published in PubChem BioAssay AID1159580 (chemical genetic matrix, 2015).
“And” between values parts separate entries of the source, which are not always exact repeats. Equal entries are not always repeated. About 2,000 (36%) of roughly 5,500 compounds were called active. Roughly 18% stayed inconclusive and do not appear here. Cut-off read from the data, not from the text of the source: active = normalized growth mostly below about 0.91 (no sharp cut-off); inconclusive = no clear call, values can overlap the other calls; inactive = mostly above about 0.92. This is one part of the list.

Test: chemical genetic growth profiling, strain panel (AID 1159580);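 note: tested at 20 µM; growth read once vehicle control cultures reached saturation at 30 °C; 1 = growth at the plate median or of vehicle wells; lower values mean less growth of the strain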
Settings: S. cerevisiae deletion strains, growth OD
[1] = locus YGR229C, strain SMI1, hits give low values
[2] = locus YMR307W, strain GAS1, hits give low values
[3] = locus YPL055C, strain LGE1, hits give low values

Measured: normalized growth

Oc1ccc(Cn2cc[nH]c2=S)cc1
active: locus YNL197C, strain WHI3, hits give low values 0.477 | locus YOR083W, strain WHI5 (second series), hits give low values 0.681
inactive: locus YAL040C, strain CLN3, hits give low values 0.993 | locus YCL061C, strain MRC1 (second series), hits give low values 1.01 | locus YDR363W, strain ESC2, hits give low values 1 | locus YER002W, strain NOP16, hits give low values 1.03 | [1] 0.986 | [2] 1 | locus YNL175C, strain NOP13, hits give low values 1 | locus YNL224C, strain SQS1, hits give low values 0.999 | [3] 1.01

Cn1cc[nH]c1=S
inactive: locus YAL021C, strain ccr4, hits give low values 0.981 | locus YAL026C, strain drs2, hits give low values 0.99 | locus YAL030W, strain snc1, hits give low values 0.99 | locus YBL061C, strain skt5, hits give low values 0.99 | locus YBR009C, strain hhf1, hits give low values 1.03 | locus YBR021W, strain FUR4, hits give low values 0.991 | locus YBR023C, strain chs3, hits give low values 0.98 | locus YBR171W, strain sec66, hits give low values 0.99 | locus YBR229C, strain ROT2, hits give low values 1.01 | locus YBR231C, strain swc5, hits give low values 1 | locus YBR279W, strain paf1, hits give low values 0.974 | locus YCL011C, strain gbp2, hits give low values 0.967 | locus YCL016C, strain dcc1, hits give low values 0.963 | locus YCL029C, strain bik1, hits give low values 0.976 | locus YCL069W, strain vba3, hits give low values 0.999 | locus YCR088W, strain abp1, hits give low values 0.991 | locus YDL005C, strain med2, hits give low values 0.963 | locus YDL035C, strain GPR1, hits give low values 1.01 | locus YDL040C, strain nat1, hits give low values 0.989 | locus YDL074C, strain BRE1, hits give low values 1.02 | locus YDL101C, strain DUN1, hits give low values 0.996 | locus YDL185W, strain tfp1, hits give low values 0.935 | locus YDL192W, strain arf1, hits give low values 0.971 | locus YDR001C, strain nth1, hits give low values 0.989 | locus YDR069C, strain doa4, hits give low values 1.01 | locus YDR101C, strain arx1, hits give low values 1.02 | locus YDR137W, strain rgp1, hits give low values 0.985 | locus YDR159W, strain sac3, hits give low values 0.974 | locus YDR162C, strain NBP2, hits give low values 1.01 | locus YDR195W, strain ref2 0.99 | locus YDR297W, strain sur2, hits give low values 1.01 | locus YDR318W, strain mcm21, hits give low values 0.968 | locus YDR334W, strain swr1, hits give low values 0.973 | locus YDR335W, strain msn5, hits give low values 1 | locus YDR388W, hits give low values 0.991 | locus YDR392W, strain spt3, hits give low values 0.887 | locus YDR502C, strain sam2, hits give low values 0.993 | locus YEL003W, strain gim4, hits give low values 1 | locus YEL037C, strain rad23, hits give low values 0.98 | locus YEL061C, strain CIN8 (second series), hits give low values 0.984 | locus YEL061C, strain CIN8, hits give low values 0.985 | locus YER015W, strain faa2, hits give low values 0.993 | locus YER016W, strain bim1, hits give low values 0.978 | locus YER110C, hits give low values 0.967 | locus YER111C, strain swi4, hits give low values 0.967 | locus YER155C, strain BEM2 (second series), hits give low values 0.976 | locus YER155C, strain BEM2, hits give low values 1 | locus YER167W, strain BCK2, hits give low values 1 | locus YFR010W, strain ubp6, hits give low values 1.01 | locus YGL078C, strain dbp3, hits give low values 0.956 | locus YGL086W, strain mad1, hits give low values 1.01 | locus YGL167C, strain pmr1, hits give low values 0.992 | locus YGL173C, strain kem1, hits give low values 0.987 | locus YGL227W, strain vid30, hits give low values 1.01 | locus YGL240W, strain doc1, hits give low values 0.981 | locus YGL248W, strain PDE1, hits give low values 1 | locus YGL253W, strain hxk2, hits give low values 0.97 | locus YGR078C, strain PAC10, hits give low values 1 | locus YGR135W, strain pre9, hits give low values 0.938 | [1] 1.01 | locus YGR252W, strain gcn5, hits give low values 0.958 | locus YHR013C, strain ard1, hits give low values 0.949 | locus YHR027C, strain rpn1, hits give low values 1 | locus YHR030C, strain SLT2, hits give low values 0.997 and 1.04 | locus YHR079C, strain IRE1 (second series), hits give low values 0.971 | locus YHR079C, strain IRE1, hits give low values 1.04 | locus YHR094C, strain hxt1, hits give low values 0.992 | locus YHR129C, strain ARP1, hits give low values 1.01 | locus YHR142W, strain chs7, hits give low values 0.981 | locus YHR200W, strain rpn10, hits give low values 0.971 | locus YIL066C, strain RNR3, hits give low values 1.01 | locus YIL073C, strain SPO22, hits give low values 0.929 | locus YIL125W, strain kgd1, hits give low values 0.986 | locus YIR030C, strain dcg1, hits give low values 0.964 | locus YJL092W, strain hpr5, hits give low values 1 | locus YJL095W, strain BCK1 (second series), hits give low values 0.988 | locus YJL095W, strain BCK1, hits give low values 0.991 and 1.03 | locus YJL115W, strain asf1, hits give low values 0.988 | locus YJL129C, strain trk1, hits give low values 0.963 | locus YJL134W, strain LCB3, hits give low values 0.999 | locus YJL154C, strain vps35, hits give low values 0.984 | locus YJL164C, strain tpk1, hits give low values 1.02 | locus YJL166W, strain qcr8, hits give low values 1.03 | locus YJL168C, strain set2, hits give low values 0.984 | locus YJL187C, strain SWE1 (second series), hits give low values 1 | locus YJR043C, strain POL32, hits give low values 1.02 | locus YJR066W, strain TOR1, hits give low values 0.991 | locus YJR075W, strain HOC1, hits give low values 0.997 | locus YKL009W, strain mrt4, hits give low values 0.966 | locus YKL068W, hits give low values 0.987 | locus YKL085W, strain MDH1 (second series), hits give low values 0.967 | locus YKL085W, strain MDH1, hits give low values 0.967 | locus YKL160W, strain elf1, hits give low values 0.952 | locus YKL190W, strain CNB1, hits give low values 0.985 | locus YKR001C, strain vps1, hits give low values 0.996 | locus YKR026C, strain gcn3, hits give low values 0.985 | locus YKR091W, strain srl3, hits give low values 0.983 | locus YLL001W, strain dnm1, hits give low values 1 | locus YLL026W, hits give low values 1 | locus YLL041C, strain sdh2, hits give low values 1.01 | locus YLR027C, strain aat2, hits give low values 0.991 | locus YLR039C, strain RIC1, hits give low values 0.879 | locus YLR058C, strain SHM2, hits give low values 1 | locus YLR102C, strain apc9, hits give low values 0.972 | locus YLR113W, strain HOG1, hits give low values 1.03 | locus YLR221C, strain rsa3, hits give low values 1.04 | locus YLR258W, strain gsy2, hits give low values 0.979 | locus YLR262C, strain YPT6 (second series), hits give low values 1.06 | locus YLR262C, strain YPT6, hits give low values 0.995 | locus YLR268W, strain sec22, hits give low values 0.981 | locus YLR320W, strain mms22, hits give low values 0.999 | locus YLR330W, strain CHS5, hits give low values 0.995 | locus YLR342W, strain FKS1 (second series), hits give low values 1.01 | locus YLR342W, strain FKS1, hits give low values 0.97 | locus YLR357W, strain rsc2, hits give low values 0.98 | locus YLR370C, strain arc18, hits give low values 0.978 | locus YLR371W, strain rom2, hits give low values 0.983 | locus YLR384C, strain iki3, hits give low values 0.997 | locus YLR418C, strain cdc73, hits give low values 0.965 | locus YML016C, strain PPZ1, hits give low values 1.01 | locus YML032C, strain rad52, hits give low values 0.994 | locus YML120C, strain ndi1, hits give low values 1.01 | locus YML124C, strain tub3, hits give low values 0.977 | locus YMR058W, strain fet3, hits give low values 0.995 | locus YMR078C, strain ctf18, hits give low values 0.96 | locus YMR125W, strain sto1, hits give low values 0.973 | locus YMR129W, hits give low values 1 | locus YMR205C, strain PFK2, hits give low values 0.984 | locus YMR223W, strain ubp8, hits give low values 0.952 | locus YMR231W, strain pep5, hits give low values 0.981 | [2] 1.05 | locus YNL067W, strain RPL9B, hits give low values 0.997 | locus YNL071W, strain lat1, hits give low values 0.989 | locus YNL153C, strain GIM3, hits give low values 1.01 | locus YNL183C, strain NPR1, hits give low values 0.993 | locus YNL209W, strain ssb2, hits give low values 0.979 | locus YNL233W, strain BNI4, hits give low values 1 | locus YNL248C, strain rpa49, hits give low values 0.965 | locus YNL250W, strain rad50, hits give low values 0.964 | locus YNL271C, strain bni1, hits give low values 0.97 | locus YNL298W, strain CLA4, hits give low values 0.946 | locus YNL307C, strain MCK1, hits give low values 0.982 | locus YNL322C, strain KRE1 (second series), hits give low values 0.966 | locus YNR049C, strain mso1, hits give low values 0.998 | locus YNR052C, strain pop2, hits give low values 0.962 | locus YOL006C, strain TOP1, hits give low values 0.987 | locus YOL012C, strain htz1 0.891 | locus YOL147C, strain pex11, hits give low values 0.973 | locus YOR001W, strain rrp6, hits give low values 1.03 | locus YOR061W, strain CKA2, hits give low values 1 | locus YOR069W, strain VPS5, hits give low values 1.01 | locus YOR070C, strain gyp1, hits give low values 0.994 | locus YOR080W, strain dia2, hits give low values 1 | locus YOR083W, strain WHI5, hits give low values 0.922 | locus YOR106W, strain vam3, hits give low values 0.977 | locus YOR136W, strain idh2, hits give low values 0.987 | locus YOR144C, strain elg1, hits give low values 0.986 | locus YOR184W, strain ser1, hits give low values 0.974 | locus YOR231W, strain MKK1, hits give low values 1.04 | locus YOR265W, strain rbl2, hits give low values 0.997 | locus YOR270C, strain vph1, hits give low values 1.07 | locus YOR290C, strain snf2, hits give low values 0.955 | locus YOR316C, strain cot1, hits give low values 0.974 | locus YPL051W, strain arl3, hits give low values 0.98 | [3] 0.999 | locus YPL078C, strain atp4, hits give low values 1 | locus YPL106C, strain sse1, hits give low values 0.965 | locus YPL240C, strain hsp82, hits give low values 1.02 | locus YPL241C, strain CIN2, hits give low values 1 | locus YPL256C, strain CLN2, hits give low values 1.06 | locus YPR119W, strain clb2, hits give low values 0.968 | locus YPR141C, strain kar3, hits give low values 0.977 | locus YPR163C, strain tif3, hits give low values 0.976 | locus YPR167C, strain met16, hits give low values 0.983 | strain wtn01, hits give low values 0.97
